Assay outcomes: PubChem BioAssay, The Scripps Research Institute Molecular Screening Center
CHO-K1 Ca antag = nonselective inhibitor or artifact in parental CHO-K1 cells. ATP-induced calcium, Fluo-8 fluorescence. inhibition, % at 3 µM. 0.6% of 360,000 active;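 active = inhibition above a per-plate cutoff, the plate's mean sample inhibition plus 3 SD, cut at about 24% in these data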;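 also: 0% = DMSO plus EC80 ATP and 100% = DMSO alone without ATP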
CHO-K1 Ca PAM = counter-screen for M1 PAMs: effect in parental CHO-K1 cells | 0.02% of 360,000 active | activation, % at 3 µM | AID 602247 | ATP EC20, Fluo-8 calcium fluorescence; 0% at ATP EC20, 100% at ATP max;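 active = activation above the run cutoff, the mean activation of all test compounds plus 3 SD, cut at about 40% in these data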;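 also: peak over basal fluorescence ratio in a 140 s read after ATP addition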
M1 ag parental = counter-screen for M1 agonists: effect in parental CHO-K1 cells; Fluo-8 calcium fluorescence; scaled to maximal ATP response, vehicle zero; activation, % at 3 µM; 0.48% of 360,000 active; in the data active = activation above about 15%;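 also: untransfected CHO-K1 host cells lacking M1 receptor as counterscreen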
M1 ag = agonists of human M1 muscarinic receptor. P11229. CHO-K1 hM1, Fluo-8 calcium fluorescence, agonist mode; 0% DMSO, 100% acetylcholine EC100. activation, % at 3 µM. 0.33% of 360,000 active. AID 588814;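 active = activation above the run's mean compound activation plus 3 SD, cut at about 16% in these data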;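 also: peak over basal fluorescence ratio within a 140 s kinetic read after compound addition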
Target sequence (P11229 whole entry, looked up): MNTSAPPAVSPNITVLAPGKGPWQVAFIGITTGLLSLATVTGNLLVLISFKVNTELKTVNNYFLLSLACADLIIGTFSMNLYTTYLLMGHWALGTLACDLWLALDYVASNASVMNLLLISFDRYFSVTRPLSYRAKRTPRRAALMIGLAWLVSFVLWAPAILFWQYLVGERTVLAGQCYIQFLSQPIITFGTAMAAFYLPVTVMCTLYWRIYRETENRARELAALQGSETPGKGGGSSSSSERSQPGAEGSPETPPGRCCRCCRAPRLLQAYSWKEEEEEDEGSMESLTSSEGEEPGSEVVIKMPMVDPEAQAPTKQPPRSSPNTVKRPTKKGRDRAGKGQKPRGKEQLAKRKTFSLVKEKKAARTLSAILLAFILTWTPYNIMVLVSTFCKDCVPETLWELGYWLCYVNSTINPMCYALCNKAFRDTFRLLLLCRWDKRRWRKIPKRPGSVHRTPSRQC
M1 antag = human CHRM1 antagonism; 1.3% of 360,000 active; P11229; AID 588852; inhibition, % at 3 µM; CHO-K1 hM1, Fluo-8 calcium fluorescence, ACh EC80 antagonist;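 active = percent inhibition above its own plate's cutoff, namely the mean of that plate's compound wells plus 3 SD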;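 also: peak over basal fluorescence ratio during 140 s after agonist addition; 0% = ACh EC80 plus DMSO and 100% = DMSO alone without agonist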
M1 PAM = human CHRM1 positive allosteric modulation; P11229; CHO-K1 hM1, Fluo-8 calcium fluorescence, ACh EC20; 0% = ACh EC20, 100% = maximal ACh; activation, % at 3 µM; 0.088% of 360,000 active; in the data active = activation above about 19%, passing the limit was not always enough
Numbers without * were called inactive; . = no result given. Shown are actives, neighbours in structure and some others; about 2.3% of the full set was active somewhere.

SMILES	CHO-K1 Ca antag	CHO-K1 Ca PAM	M1 ag parental	M1 ag	M1 antag	M1 PAM
Cc1cc(OCC(=O)Nc2ccncc2)ccc1Cl	35*	-19	10	2	28	-11
CC(O)c1c(-c2ccccc2)nn(C)c1Cl (stereo not drawn)	28*	-13	0	-7	0	1
O=S(=O)(c1ccc(N2CCCC2)cc1)C(F)(F)F	27*	-13	10	-3	25	-14
O=[N+]([O-])c1ccccc1CN1CCN(S(=O)(=O)Cc2ccccc2)CC1	-14	10	1	-1	-11	12
CC1=C(C(=O)OC(C)(C)C)C(c2cccc3ccccc23)NC(=O)N1 (stereo not drawn)	-4	17	-1	-3	-5	16
O=C(c1ccco1)N1CCN(C/C=C/c2ccccc2)CC1	2	8	0	-5	2	7
CC(c1ccon1)N(C)C(=O)CCc1nnc(C2(c3ccc(Cl)cc3)CCC2)o1 (stereo not drawn)	-6	-8	0	-3	-12	8
O=C(CCl)Nc1ccccc1Sc1ccccc1	24*	-6	0	-7	17	-13
COc1ccc(Cc2nnc(Nc3c(C)cccc3C)o2)cc1OC	-12	6	1	-5	2	2
Cc1csc(-c2ccc3cc(Cl)cc(Cl)c3n2)n1	-5	16	0	-3	-9	5
Cc1ccc2c(c1)NC(=O)C(CC(=O)NCCCN1CCCCC1C)O2 (stereo not drawn)	2	14	-1	-14	-9	-2
Cc1cccc(C)c1-n1nnnc1C(c1ccnc2ccccc12)N(C)Cc1ccc(Cl)c(Cl)c1 (stereo not drawn)	-8	12	0	.	.	.
CC(=O)N1CCN(C(=O)c2[nH]c(C(F)(F)F)nc2-c2ccccc2)CC1	-10	8	1	-1	-24	3
Nc1ccc(S(=O)(=O)N2CCc3ccccc32)cc1	-13	21	2	0	-6	3
O=C(c1ccc(Cl)c([N+](=O)[O-])c1)N1CCN(Cc2ccc3c(c2)OCO3)CC1	5	1	16*	-12	-4	-4
O=C(CCn1ccc2cc(S(=O)(=O)N3CCCC3)ccc21)NCc1cccc(F)c1	-4	21	2	-4	-23	17
CC1(C)CC(NC(=O)c2cc(S(=O)(=O)N3CCOCC3)c(Cl)cc2Cl)CC(C)(C)N1	-7	10	2	1	-25	31*
CN(C)c1ccc(/C=C2\SC(=S)N(Nc3ncc(C(F)(F)F)cc3Cl)C2=O)cc1	39*	6	21*	37*	61*	-18
COc1ccc(N2CCN(CC(O)COC(c3ccc(F)cc3)c3ccc(F)cc3)CC2)cc1 (stereo not drawn)	-15	11	0	-11	39*	-14
CCOC(=O)c1c(N2C(=O)Nc3ccccc3N2O)n[nH]c1-c1cccc(Cl)c1	24*	-16	0	-6	1	-4
CCCOc1ccc(OC(=O)c2ccc(Br)o2)cc1	13	2	3	45*	17	-8
CC(C)c1ccc([C@@H]2O[C@H](CCc3ccccc3)CC3=C2C(=O)OC(C)(C)O3)cc1	-6	5	1	.	.	.
COc1cc(/C=N/Nc2nc(Nc3ccccc3)nc(-n3nc(C)cc3C)n2)cc(OC)c1OC	6	7	5	-5	26*	-18
CC(Nc1nc(-c2ccncc2)nc2ccccc12)c1ccccc1 (stereo not drawn)	-3	-8	0	-7	17	-8
COc1ccc(C)cc1NC(=O)CNc1ccccc1CN(C)C1CCCCC1	5	9	0	-8	51*	-26
SMILES	CHO-K1 Ca antag	CHO-K1 Ca PAM	M1 ag parental	M1 ag	M1 antag	M1 PAM
COc1cc(NC(=O)[C@@H]2O[C@H](CO)[C@@H](O)[C@H]2O)cc(OC)c1OC	-5	9	0	-1	5	-1
CC1CCN(C(C)C(=O)Nc2ccc(S(=O)(=O)N3CCCC3)cc2)CC1 (stereo not drawn)	1	-16	0	-9	101*	-30
CC(=O)Nc1cccc(NC(=O)c2cc(-c3cccnc3)nc3ccc(Br)cc23)c1	6	-16	6	-5	42*	-22
O=C(Nc1nnc(SCc2ccc(Cl)cc2)s1)C1CCCO1 (stereo not drawn)	31*	-9	0	-2	3	-2
CCOC(=O)C1CCCN(CCC(=O)Nc2cccc(Cl)c2C)C1 (stereo not drawn)	-6	5	1	22*	24	-16
COc1ccc2c(c1)OC[C@H]1[C@H]2N2C(=O)c3ccccc3NC(=O)[C@@]2(C)[C@H]1c1ccccc1	-10	23	1	-6	75*	-31
O=C(NCc1ccc2c(c1)OCO2)c1ccc(CN2CCc3ccccc3C2)cc1	-15	16	1	-6	32*	-20
Cn1c(CSCc2ccc(F)cc2)nnc1SCC(=O)Nc1nccs1	26*	9	5	0	6	1
Cc1c(C(=O)NCCC2=CCCCC2)oc2ccc(S(=O)(=O)N3CCC4(CC3)OCCO4)cc12	12	2	5	-1	35*	-12
CCCCn1c(=NC(=O)c2ccco2)c(C(=O)OCC)cc2c(=O)n3cccc(C)c3nc21	5	-14	1	-6	-24	13
O=C(NNC(=O)C1CC1)c1cc(=O)[nH]c2ccccc12	4	25	0	2	-15	16
CCOC(=O)C1=C(C)N(C)C(C)=C(C(=O)OCC)C1c1ccc(C(=O)OC)cc1	-25	8	-1	-4	53*	-22
CC(=O)c1c(C)[nH]c(C(=O)Nc2ccc(F)cc2F)c1C	-13	1	1	-1	-2	2
CCN(CCn1cccn1)C(=O)CC1C(=O)NCCN1CCc1ccccc1 (stereo not drawn)	-5	8	1	-3	-1	2
CCc1nc(N)nc(N)c1-c1ccc(N(C)Cc2ccccc2)c([N+](=O)[O-])c1	-11	6	9	6	95*	-30
Cc1ccc(CNC(=O)CN2C(=O)NC3(CC(C)CC(C)(C)C3)C2=O)cc1 (stereo not drawn)	-3	19	1	-4	-14	13
Clc1ccc(OCCCCN2CCCCC2)cc1	11	0	1	-9	16	-11
C/C(=N\NC(=O)c1cc2ccccc2cc1O)c1ccccn1	-15	-2	0	2	-22	29*
COCCOC1CCN(C(=O)c2cc(COc3ccc(-n4cncn4)cc3)on2)CC1	-1	-3	1	-1	-4	3
CCOC(=O)CSc1ccc2nnc(-c3cccnc3)n2n1	-2	5	0	-1	-6	4
NC(=S)NN=C1c2ccccc2-c2ccccc21	-13	15	1	0	-8	7
O=C(c1ccco1)N1CCN(C(=O)c2ccco2)CC1	0	11	1	-1	11	-6
